ROS inducer = ROS inducers in U2OS cancer cells, primary screen, cell-based, H2DCF-DA fluorescence; ROS induction (% of piperlongumine), % at 10 µM; actives 2% (n = 46,000); U2OS ROS induction; in the data active = ROS induction above about 79%, passing the limit was not always enough;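 note: 0% = DMSO vehicle median and 100% = reference compound median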
NOMO-1 viab = NOMO-1 AML cell viability reduction, primary screen, STK33 inhibitor project, CellTiter-Glo luminescence; AID 2330, 2010; actives 7.5% (n = 37,000); inhibition, % (no concentration beside the values); NOMO-1 AML viability, 72 h; in the data active = inhibition above about 80%
An asterisk follows results filed as active; u = inconclusive; x = no result shown. Only a selection was taken, and hits are over-represented in it overall.

SMILES	ROS inducer	NOMO-1 viab
O=c1c2ccccc2nc(SCc2ccc3c(c2)OCO3)n1-c1ccccc1	107.2*	11.1
C=CCN1Cc2ccccc2[C@@H]2OC(c3ccc(OCCCO)cc3)=N[C@]2(CCS(=O)(=O)c2ccccc2)C1=O	51.0	x
CC(C)NC(=O)Nc1ccc2c(c1)CC(=O)N([C@@H](C)CO)C[C@@H](C)[C@@H](CN(C)C(=O)NC1CCCCC1)O2	-7.3	-5.1
Cc1noc(C)c1NC(=O)N(C)C[C@H]1Oc2ccc(NC(=O)CCC(F)(F)F)cc2CC(=O)N([C@H](C)CO)C[C@H]1C	6.6	15.6
C[C@@H]1CCCCO[C@H](CN(C)S(=O)(=O)c2ccc(F)cc2)[C@@H](C)CN([C@H](C)CO)C(=O)c2cc(NC(=O)Nc3ccc(F)cc3)ccc2O1	54.1	43.2
O=S(=O)(c1ccc(Cl)cc1)N1CCc2ccccc21	86.8*	120.2*
COc1ccc(S(=O)(=O)N(C)C[C@H]2Oc3ccc(NC(=O)Nc4cccc5ccccc45)cc3C(=O)N([C@H](C)CO)C[C@@H]2C)cc1	20.4	-7.1
C[C@@H]1CN([C@@H](C)CO)C(=O)c2cc(NS(=O)(=O)c3ccccc3)ccc2O[C@H]1CN(C)Cc1ccc(C(F)(F)F)cc1	81.9*	37.9
C[C@H]1CN([C@@H](C)CO)C(=O)Cc2cc(NC(=O)CCCCCC(=O)Nc3ccccc3N)ccc2O[C@@H]1CN(C)CC1CC1	-4.2	21.1
C=C[C@@]12COC(=O)C(=C)[C@@H]1[C@@H](O)[C@H](C(=C)C(=O)OC)[C@@H](O)C2	25.3	83.3*
C[C@@H]1CN([C@@H](C)CO)C(=O)Cc2cc(NC(=O)Cn3cnnn3)ccc2O[C@@H]1CN(C)C(=O)Nc1ccc(C(F)(F)F)cc1	2.1	-5.9
C[C@@H]1CN([C@H](C)CO)C(=O)Cc2cc(NC(=O)Cc3cn(C)c4ccccc34)ccc2O[C@H]1CN(C)Cc1ccc(Cl)c(Cl)c1	39.1	114.9*
C[C@H](CO)N1C[C@H](C)[C@@H](CN(C)C(=O)Nc2cccc3ccccc23)Oc2ccc(NC(=O)Cn3cnnn3)cc2C1=O	5.0	12.8
C(=N/N1CCN(c2ccccc2)CC1)/c1ccccc1	-5.3	x
O=c1cc(CSc2cccc3cccnc23)c2ccc(O)cc2o1	14.8	110.4*
CC1CCc2c(sc3ncnc(SCCOc4ccccc4)c23)C1 (stereo not drawn)	-2.1	-13.2
C[C@H](CO)N1C[C@H](C)[C@H](CN(C)Cc2ccccc2)Oc2ncc(C#CCN(C)C)cc2C1=O	0.5	x
COc1ccc(NC(=O)Nc2cccc3c2O[C@@H](CN(C)C(=O)Nc2ccc(C(F)(F)F)cc2)[C@H](C)CN([C@@H](C)CO)C3=O)cc1	-3.2	18.3
CCOC(=O)CN1C(=O)S/C(=C\c2ccccc2OCc2ccccc2F)C1=O	102.5*	x
C[C@H]1CN([C@@H](C)CO)C(=O)c2cc(NC(=O)Nc3ccc(C(F)(F)F)cc3)ccc2O[C@H]1CN(C)C(=O)Nc1ccc(C(F)(F)F)cc1	13.4	119.6*
C=C(C)C(=O)O[C@H]1[C@H]2C(=C)C(=O)O[C@@H]2C[C@@H](C)/C=C/C(=O)[C@](C)(O)[C@@H]1OC(=O)C(=C)C	55.9	107.5*
CCN1CCN(c2ccc(NC(=O)/C=C/c3ccccc3)cc2)CC1	35.1	58.8
CSc1sc(Cl)c2c1/C(=N\O)CC(C)(C)C2	-14.4	109.5*
C[C@H](CO)N1C[C@H](C)[C@H](CN(C)CC2CCCCC2)Oc2c(NC(=O)c3nc4ccccc4s3)cccc2C1=O	6.9	u
C[C@@H]1CN([C@H](C)CO)C(=O)Cc2cc(NC(=O)Cn3cnnn3)ccc2O[C@@H]1CN(C)S(=O)(=O)c1ccccc1	-1.9	7.4
SMILES	ROS inducer	NOMO-1 viab
CNC1CCc2cc(OC)c(OC)c(OC)c2-c2ccc(OC)c(=O)cc21 (stereo not drawn)	2.3	97.4*
C[C@@H]1CN([C@H](C)CO)C(=O)c2cc(NC(=O)CCCCCC(=O)Nc3ccccc3N)ccc2O[C@H]1CN(C)C(=O)Nc1ccc(F)cc1	2.4	-10.3
Nc1nc(SCC(=O)NCC2CCCO2)[nH]c(=O)c1-c1ccccc1 (stereo not drawn)	3.5	-13.8
Clc1ccc(CO/N=C(\Cn2ccnc2)c2ccc(Cl)cc2Cl)c(Cl)c1	35.2	110.1*
COc1ccc(NC(=O)Nc2ccc3c(c2)C(=O)N([C@H](C)CO)C[C@H](C)[C@H](CN(C)Cc2ccc(C(F)(F)F)cc2)OCCCC[C@@H](C)O3)cc1	15.6	121.8*
C[C@@H]1CN([C@H](C)CO)C(=O)c2cc(NS(=O)(=O)c3ccc(F)cc3)ccc2O[C@@H]1CN(C)Cc1ccccc1	18.4	-11.5
C[C@H]1O[C@@H](O[C@H]2[C@@H](O)C[C@H](O[C@H]3[C@@H](O)C[C@H](O[C@H]4CC[C@@]5(C)[C@H](CC[C@@H]6[C@@H]5C[C@@H](O)[C@]5(C)[C@@H](C7=CC(=O)OC7)CC[C@]65O)C4)O[C@@H]3C)O[C@@H]2C)C[C@H](O)[C@@H]1O	-6.3	119.6*
C=CCNC(=O)COc1ccc(Cl)cc1Cl	20.2	115.0*
C[C@@H]1CN([C@H](C)CO)C(=O)Cc2cc(NC(=O)CCCCCC(=O)Nc3ccccc3N)ccc2O[C@H]1CN(C)Cc1ccc2c(c1)OCO2	-5.3	49.4
C[C@H](CO)N1C[C@H](C)[C@@H](CN(C)C(=O)Nc2cccc3ccccc23)Oc2c(NC(=O)Nc3ccc(F)cc3)cccc2C1=O	-2.4	20.7

Compound activity from PubChem BioAssay.
